# Measured values as given in the supplement of paper PMC4466140.
# B1: unnamed (peptide)
# chain: QTREPNEPPPPSPAM
# B2: unnamed (peptide)
# chain: FTLPPPPPPPGLDEL
# Molecular target: SpBzz1-D2
# Assay: SPOT peptide array binding signal intensity (averaged, normalized) (arbitrary units (background-subtracted, floor 0; scale differs between SH3 domains)); higher = stronger binding of the SH3 domain to the peptide
# Procedure, shortened: (§1)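 The binding signal is the normalized, background-subtracted spot intensity averaged over replicates; its arbitrary units differ between domains. It was obtained by incubating 10 μg/ml GST-fused SH3 domains from four yeast species overnight at 4°C in TBS-based blocking buffer on cellulose membranes with synthetic 15-mer peptides, cysteines replaced by serines, then detecting with anti-GST antibody, HRP anti-mouse secondary and luminol.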
row,Binder,SPOT peptide array binding signal intensity
1,B1,0.5
2,B2,9.25

# Molecular target: SpCyk3
# Assay: as above
# Procedure, shortened: as §1
row,Binder,SPOT peptide array binding signal intensity
1,B1,0.5
2,B2,≤ 0

# Molecular target: SpHof1
# Assay: as above
# Procedure, shortened: as §1
row,Binder,SPOT peptide array binding signal intensity
1,B1,≤ 0
2,B2,2.5

# Molecular target: SpHof1-2
# Assay: as above
# Procedure, shortened: as §1
row,Binder,SPOT peptide array binding signal intensity
1,B1,7.75
2,B2,1

# Molecular target: SpHof1-3
# Assay: as above
# Procedure, shortened: as §1
row,Binder,SPOT peptide array binding signal intensity
1,B1,≤ 0
2,B2,5.75

# Molecular target: SpHse1
# Assay: as above
# Procedure, shortened: as §1
row,Binder,SPOT peptide array binding signal intensity
1,B1,≤ 0
2,B2,≤ 0

# Molecular target: SpLsb1
# Assay: as above
# Procedure, shortened: as §1
row,Binder,SPOT peptide array binding signal intensity
1,B1,≤ 0
2,B2,≤ 0

# Molecular target: SpLsb4
# Assay: as above
# Procedure, shortened: as §1
row,Binder,SPOT peptide array binding signal intensity
1,B1,≤ 0
2,B2,≤ 0

# Molecular target: SpMyo1
# Assay: as above
# Procedure, shortened: as §1
row,Binder,SPOT peptide array binding signal intensity
1,B1,1240
2,B2,1110

# Molecular target: SpNbp2
# Assay: as above
# Procedure, shortened: as §1
row,Binder,SPOT peptide array binding signal intensity
1,B1,≤ 0
2,B2,≤ 0

# Molecular target: SpPex13
# Assay: as above
# Procedure, shortened: as §1
row,Binder,SPOT peptide array binding signal intensity
1,B1,2
2,B2,≤ 0

# Molecular target: SpRvs167
# Assay: as above
# Procedure, shortened: as §1
row,Binder,SPOT peptide array binding signal intensity
1,B1,1.67
2,B2,16.7

# Molecular target: SpSla1-D1-D2
# Assay: as above
# Procedure, shortened: as §1
row,Binder,SPOT peptide array binding signal intensity
1,B1,≤ 0
2,B2,≤ 0

# Molecular target: SpSla1-D3
# Assay: as above
# Procedure, shortened: as §1
row,Binder,SPOT peptide array binding signal intensity
1,B1,≤ 0
2,B2,≤ 0

# Molecular target: AgAbp1
# Assay: as above
# Procedure, shortened: as §1
row,Binder,SPOT peptide array binding signal intensity
1,B2,≤ 0

# Molecular target: AgBbc1
# Assay: as above
# Procedure, shortened: as §1
row,Binder,SPOT peptide array binding signal intensity
1,B2,≤ 0

# Molecular target: AgBem1-D1
# Assay: as above
# Procedure, shortened: as §1
row,Binder,SPOT peptide array binding signal intensity
1,B2,≤ 0

# Molecular target: AgBzz1-D1
# Assay: as above
# Procedure, shortened: as §1
row,Binder,SPOT peptide array binding signal intensity
1,B2,≤ 0

# Molecular target: AgBzz1-D2
# Assay: as above
# Procedure, shortened: as §1
row,Binder,SPOT peptide array binding signal intensity
1,B2,3

# Molecular target: AgCyk3
# Assay: as above
# Procedure, shortened: as §1
row,Binder,SPOT peptide array binding signal intensity
1,B2,≤ 0

# Molecular target: AgFus1
# Assay: as above
# Procedure, shortened: as §1
row,Binder,SPOT peptide array binding signal intensity
1,B2,≤ 0

# Molecular target: AgHof1
# Assay: as above
# Procedure, shortened: as §1
row,Binder,SPOT peptide array binding signal intensity
1,B2,85.8

# Molecular target: AgHse1
# Assay: as above
# Procedure, shortened: as §1
row,Binder,SPOT peptide array binding signal intensity
1,B2,≤ 0

# Molecular target: AgLsb1
# Assay: as above
# Procedure, shortened: as §1
row,Binder,SPOT peptide array binding signal intensity
1,B2,≤ 0

# Molecular target: AgLsb4
# Assay: as above
# Procedure, shortened: as §1
row,Binder,SPOT peptide array binding signal intensity
1,B2,≤ 0

# Molecular target: AgMyo5
# Assay: as above
# Procedure, shortened: as §1
row,Binder,SPOT peptide array binding signal intensity
1,B2,1170

# Molecular target: AgNbp2
# Assay: as above
# Procedure, shortened: as §1
row,Binder,SPOT peptide array binding signal intensity
1,B2,≤ 0

# Molecular target: AgRvs167
# Assay: as above
# Procedure, shortened: as §1
row,Binder,SPOT peptide array binding signal intensity
1,B2,0.833

# Molecular target: AgSho1
# Assay: as above
# Procedure, shortened: as §1
row,Binder,SPOT peptide array binding signal intensity
1,B2,≤ 0

# Molecular target: AgSla1-D1-D2
# Assay: as above
# Procedure, shortened: as §1
row,Binder,SPOT peptide array binding signal intensity
1,B2,4

# Molecular target: AgSla1-D3
# Assay: as above
# Procedure, shortened: as §1
row,Binder,SPOT peptide array binding signal intensity
1,B2,≤ 0

# Molecular target: CaAbp1-D1
# Assay: as above
# Procedure, shortened: as §1
row,Binder,SPOT peptide array binding signal intensity
1,B2,≤ 0

# Molecular target: CaAbp1-D2
# Assay: as above
# Procedure, shortened: as §1
row,Binder,SPOT peptide array binding signal intensity
1,B2,≤ 0

# Molecular target: CaBbc1
# Assay: as above
# Procedure, shortened: as §1
row,Binder,SPOT peptide array binding signal intensity
1,B2,≤ 0

# Molecular target: CaBem1-D1
# Assay: as above
# Procedure, shortened: as §1
row,Binder,SPOT peptide array binding signal intensity
1,B2,≤ 0

# Molecular target: CaBzz1-D1
# Assay: as above
# Procedure, shortened: as §1
row,Binder,SPOT peptide array binding signal intensity
1,B2,491

# Molecular target: CaBzz1-D2
# Assay: as above
# Procedure, shortened: as §1
row,Binder,SPOT peptide array binding signal intensity
1,B2,23

# Molecular target: CaCyk3
# Assay: as above
# Procedure, shortened: as §1
row,Binder,SPOT peptide array binding signal intensity
1,B2,≤ 0

# Molecular target: CaFus1
# Assay: as above
# Procedure, shortened: as §1
row,Binder,SPOT peptide array binding signal intensity
1,B2,≤ 0

# Molecular target: CaHof1
# Assay: as above
# Procedure, shortened: as §1
row,Binder,SPOT peptide array binding signal intensity
1,B2,0.5

# Molecular target: CaHse1
# Assay: as above
# Procedure, shortened: as §1
row,Binder,SPOT peptide array binding signal intensity
1,B2,≤ 0

# Molecular target: CaLsb1
# Assay: as above
# Procedure, shortened: as §1
row,Binder,SPOT peptide array binding signal intensity
1,B2,≤ 0

# Molecular target: CaLsb4
# Assay: as above
# Procedure, shortened: as §1
row,Binder,SPOT peptide array binding signal intensity
1,B2,≤ 0

# Molecular target: CaMyo5
# Assay: as above
# Procedure, shortened: as §1
row,Binder,SPOT peptide array binding signal intensity
1,B2,33.8

# Molecular target: CaNbp2
# Assay: as above
# Procedure, shortened: as §1
row,Binder,SPOT peptide array binding signal intensity
1,B2,≤ 0

# Molecular target: CaRvs167
# Assay: as above
# Procedure, shortened: as §1
row,Binder,SPOT peptide array binding signal intensity
1,B2,≤ 0

# Molecular target: CaRvs167-3
# Assay: as above
# Procedure, shortened: as §1
row,Binder,SPOT peptide array binding signal intensity
1,B2,≤ 0

# Molecular target: CaSho1
# Assay: as above
# Procedure, shortened: as §1
row,Binder,SPOT peptide array binding signal intensity
1,B2,≤ 0

# Molecular target: CaSla1-D1-D2
# Assay: as above
# Procedure, shortened: as §1
row,Binder,SPOT peptide array binding signal intensity
1,B2,7

# Molecular target: CaSla1-D3
# Assay: as above
# Procedure, shortened: as §1
row,Binder,SPOT peptide array binding signal intensity
1,B2,≤ 0

# Molecular target: ScAbp1
# Assay: as above
# Procedure, shortened: as §1
row,Binder,SPOT peptide array binding signal intensity
1,B2,≤ 0

# Molecular target: ScBbc1
# Assay: as above
# Procedure, shortened: as §1
row,Binder,SPOT peptide array binding signal intensity
1,B2,2

# Molecular target: ScBem1-D1
# Assay: as above
# Procedure, shortened: as §1
row,Binder,SPOT peptide array binding signal intensity
1,B2,≤ 0

# Molecular target: ScBzz1-D1
# Assay: as above
# Procedure, shortened: as §1
row,Binder,SPOT peptide array binding signal intensity
1,B2,12

# Molecular target: ScBzz1-D2
# Assay: as above
# Procedure, shortened: as §1
row,Binder,SPOT peptide array binding signal intensity
1,B2,0.5

# Molecular target: ScCyk3
# Assay: as above
# Procedure, shortened: as §1
row,Binder,SPOT peptide array binding signal intensity
1,B2,≤ 0

# Molecular target: ScFus1
# Assay: as above
# Procedure, shortened: as §1
row,Binder,SPOT peptide array binding signal intensity
1,B2,≤ 0

# Molecular target: ScHof1
# Assay: as above
# Procedure, shortened: as §1
row,Binder,SPOT peptide array binding signal intensity
1,B2,204

# Molecular target: ScHse1
# Assay: as above
# Procedure, shortened: as §1
row,Binder,SPOT peptide array binding signal intensity
1,B2,≤ 0

# Molecular target: ScLsb1
# Assay: as above
# Procedure, shortened: as §1
row,Binder,SPOT peptide array binding signal intensity
1,B2,0.25

# Molecular target: ScLsb2
# Assay: as above
# Procedure, shortened: as §1
row,Binder,SPOT peptide array binding signal intensity
1,B2,≤ 0

# Molecular target: ScLsb3
# Assay: as above
# Procedure, shortened: as §1
row,Binder,SPOT peptide array binding signal intensity
1,B2,≤ 0

# Molecular target: ScLsb4
# Assay: as above
# Procedure, shortened: as §1
row,Binder,SPOT peptide array binding signal intensity
1,B2,≤ 0

# Molecular target: ScMyo3
# Assay: as above
# Procedure, shortened: as §1
row,Binder,SPOT peptide array binding signal intensity
1,B2,1360

# Molecular target: ScMyo5
# Assay: as above
# Procedure, shortened: as §1
row,Binder,SPOT peptide array binding signal intensity
1,B2,1880

# Molecular target: ScNbp2
# Assay: as above
# Procedure, shortened: as §1
row,Binder,SPOT peptide array binding signal intensity
1,B2,1

# Molecular target: ScPex13
# Assay: as above
# Procedure, shortened: as §1
row,Binder,SPOT peptide array binding signal intensity
1,B2,1

# Molecular target: ScRvs167
# Assay: as above
# Procedure, shortened: as §1
row,Binder,SPOT peptide array binding signal intensity
1,B2,≤ 0

# Molecular target: ScSho1
# Assay: as above
# Procedure, shortened: as §1
row,Binder,SPOT peptide array binding signal intensity
1,B2,≤ 0

# Molecular target: ScSla1-D1-D2
# Assay: as above
# Procedure, shortened: as §1
row,Binder,SPOT peptide array binding signal intensity
1,B2,4.5

# Molecular target: ScSla1-D3
# Assay: as above
# Procedure, shortened: as §1
row,Binder,SPOT peptide array binding signal intensity
1,B2,1.5

# Molecular target: SpAbp1-D1
# Assay: as above
# Procedure, shortened: as §1
row,Binder,SPOT peptide array binding signal intensity
1,B2,≤ 0

# Molecular target: SpBbc1
# Assay: as above
# Procedure, shortened: as §1
row,Binder,SPOT peptide array binding signal intensity
1,B2,≤ 0

# Molecular target: SpBzz1-D1
# Assay: as above
# Procedure, shortened: as §1
row,Binder,SPOT peptide array binding signal intensity
1,B2,1530
